Data published in the supplement of paper PMC10849652.
The full data set covers some 7,900 targets. This sample favours those with a hit. About 0.6% of all pairs of compound and target were hits. Unmarked numbers belong to inactive results.

How the values were obtained:
Assay in all cases: log2 fold change, soluble protein after heating vs DMSO (PISA); higher = thermal stabilisation; K562 cells, 10 uM, 30 min; active = over 0.2 and 3.5 SD of the protein, either way, in both replicates (recomputed)
erlotinib = compound: C#Cc1cccc(Nc2ncnc3cc(OCCOC)c(OCCOC)cc23)c1 [erlotinib]
In short: (§1)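 Soluble protein was quantified by TMTpro 16plex LC-MS/MS after channel sums were equalised. It was obtained as the supernatant after 21,000xg for 90 min from pooled aliquots of K562 cells (2×10^6 cells/mL, 10 μM compound, 30 min) heated for 3 min across 48°C-58°C and extracted in PBS with 0.5% NP-40 at 4°C. Thermal stability values are relative to control samples and come from duplicates. They are given as log2 fold changes.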

[1] = compound: C/C(=N\NC(=O)C1=CC(=CC=C1)S(=O)(=O)N2CCOCC2)/C3=C(C=CC(=C3)Cl)O
In short: as §1

[2] = compound: C1=CC(=C(C=C1Cl)C2=NC3=NC=CN=C3C(=N2)NC4=CC=NC=C4)F
In short: as §1

[3] = compound: C1=CC(=CC=C1C2=NC3=C(N2)C=C(C=C3)C(=O)N)OC4=CC=C(C=C4)Cl
In short: as §1

[4] = compound: C1=CC2=C(C=CC(=C2)/C=C\3/C(=O)NC(=NCC4=CC=CS4)S3)N=C1
In short: as §1

[5] = compound: C1=CC2=NC=CN=C2C=C1/C=C/3\C(=O)NC(=O)S3
In short: as §1

[6] = compound: C1=CC=C(C=C1)C2=NC(=C(N2)C3=CC=NC=C3)C4=CC(=C(C=C4)Cl)O
In short: as §1

[7] = compound: C1=CC=C2C(=C1)C3=NNC4=CC=CC(=C43)C2=O
In short: as §1

[8] = compound: C1CCN(C1)C(=O)NC2=CC=CC(=C2)NC3=NC=C(C(=N3)NCCC4=CN=CN4)Br
In short: as §1

[9] = compound: C1CN(CCC1(CC2=CC=C(C=C2)Cl)N)C3=NC=NC4=C3C=CN4
In short: as §1

IRAK-1-4 Inhibitor I = compound: C1COCCN1CCN2C3=CC=CC=C3N=C2NC(=O)C4=CC(=CC=C4)[N+](=O)[O-] [IRAK-1-4 Inhibitor I]
In short: as §1

ibrutinib = compound: C=CC(=O)N1CCC[C@@H](n2nc(-c3ccc(Oc4ccccc4)cc3)c3c(N)ncnc32)C1 [ibrutinib]
In short: as §1

[10] = compound: CC(=O)c1cnc2ccc(-c3cc(Cl)c(O)c(Cl)c3)nc2c1N[C@H]1CC[C@H](CN(C)C)CC1
In short: as §1

ralimetinib = compound: CC(C)(C)Cn1c(N)nc2ccc(-c3[nH]c(C(C)(C)C)nc3-c3ccc(F)cc3)nc21 [ralimetinib]
In short: as §1

[11] = compound: CC(C)(O)CC(=O)NCCn1ccc2ncnc(Nc3ccc(Oc4cccc(C(F)(F)F)c4)c(Cl)c3)c21
In short: as §1

[12] = compound: CC(C)C1=C2N=C(C=C(N2N=C1)NCC3=CC=CC=C3)NCCCCCCN
In short: as §1

[13] = compound: CC(C)C[C@@H](C=O)NC(=O)[C@H](CC(C)C)NC(=O)[C@H](CC(C)C)NC(=O)OCc1ccccc1
In short: as §1

pinometostat = compound: CC(C)N(C[C@H]1O[C@@H](n2cnc3c(N)ncnc32)[C@H](O)[C@@H]1O)[C@H]1C[C@@H](CCc2nc3cc(C(C)(C)C)ccc3[nH]2)C1 [pinometostat]
In short: as §1

[14] = compound: CC1=C(C(CC(=O)N1)C2=CC=C(C=C2)C(F)(F)F)C(=O)NC3=C(C=C4C(=C3)C=NN4)F
In short: as §1

[15] = compound: CC1=C(C2=C(C=C1)C(=O)C3=CC=CC=C3N2CCCN)C
In short: as §1

UniProt Q96MF7, sequence (Q96MF7 whole entry, looked up): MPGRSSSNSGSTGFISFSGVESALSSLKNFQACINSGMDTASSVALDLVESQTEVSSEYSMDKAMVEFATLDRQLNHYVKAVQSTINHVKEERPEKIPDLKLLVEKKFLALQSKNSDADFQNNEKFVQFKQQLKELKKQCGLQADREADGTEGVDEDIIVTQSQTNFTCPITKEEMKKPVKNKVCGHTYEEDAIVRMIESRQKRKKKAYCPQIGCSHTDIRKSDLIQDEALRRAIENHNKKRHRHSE
UniProt Q8WV92, sequence (Q8WV92 whole entry, looked up): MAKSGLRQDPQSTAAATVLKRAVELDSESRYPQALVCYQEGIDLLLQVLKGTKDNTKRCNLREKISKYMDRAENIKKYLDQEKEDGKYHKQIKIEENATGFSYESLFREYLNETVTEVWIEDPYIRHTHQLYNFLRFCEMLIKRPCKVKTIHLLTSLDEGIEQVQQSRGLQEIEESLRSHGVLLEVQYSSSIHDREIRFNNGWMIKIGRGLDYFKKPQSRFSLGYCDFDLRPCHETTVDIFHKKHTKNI
UniProt Q969V5, sequence (Q969V5 whole entry, looked up): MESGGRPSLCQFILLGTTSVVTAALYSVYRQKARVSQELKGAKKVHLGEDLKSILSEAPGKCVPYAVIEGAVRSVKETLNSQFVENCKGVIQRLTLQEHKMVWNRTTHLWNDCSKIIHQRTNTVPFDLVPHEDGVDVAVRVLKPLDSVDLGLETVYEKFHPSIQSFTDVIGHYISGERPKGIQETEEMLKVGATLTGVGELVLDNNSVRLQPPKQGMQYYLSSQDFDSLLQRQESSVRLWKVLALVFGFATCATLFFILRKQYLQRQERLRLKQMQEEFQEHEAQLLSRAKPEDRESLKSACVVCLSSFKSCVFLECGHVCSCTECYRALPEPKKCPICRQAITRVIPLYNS
UniProt Q9BPX3, sequence (Q9BPX3 whole entry, looked up): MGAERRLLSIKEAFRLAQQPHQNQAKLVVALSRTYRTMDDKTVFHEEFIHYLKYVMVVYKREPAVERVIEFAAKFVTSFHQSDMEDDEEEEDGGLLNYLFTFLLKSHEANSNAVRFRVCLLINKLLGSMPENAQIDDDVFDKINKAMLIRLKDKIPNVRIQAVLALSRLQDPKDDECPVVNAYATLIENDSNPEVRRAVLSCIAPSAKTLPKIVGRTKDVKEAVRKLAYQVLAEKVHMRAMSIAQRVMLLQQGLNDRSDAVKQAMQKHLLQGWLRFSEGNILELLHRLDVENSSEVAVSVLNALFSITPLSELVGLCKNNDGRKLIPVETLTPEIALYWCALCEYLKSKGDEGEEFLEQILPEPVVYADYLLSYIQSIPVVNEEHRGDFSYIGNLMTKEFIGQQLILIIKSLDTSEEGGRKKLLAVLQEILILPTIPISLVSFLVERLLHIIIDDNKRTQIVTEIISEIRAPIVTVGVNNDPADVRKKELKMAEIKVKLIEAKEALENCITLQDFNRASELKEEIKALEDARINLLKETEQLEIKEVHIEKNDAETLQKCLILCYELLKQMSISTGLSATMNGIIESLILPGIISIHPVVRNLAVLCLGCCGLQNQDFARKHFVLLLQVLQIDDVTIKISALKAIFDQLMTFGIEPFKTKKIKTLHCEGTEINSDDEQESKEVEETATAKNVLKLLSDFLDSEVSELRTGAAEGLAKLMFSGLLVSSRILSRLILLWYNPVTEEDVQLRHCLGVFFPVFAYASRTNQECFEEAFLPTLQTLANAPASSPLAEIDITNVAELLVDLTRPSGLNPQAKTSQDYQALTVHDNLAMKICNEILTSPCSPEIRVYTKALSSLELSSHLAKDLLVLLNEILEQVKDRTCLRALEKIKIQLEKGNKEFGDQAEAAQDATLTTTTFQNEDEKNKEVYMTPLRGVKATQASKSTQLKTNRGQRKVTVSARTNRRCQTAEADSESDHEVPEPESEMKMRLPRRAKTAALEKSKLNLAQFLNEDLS
UniProt Q96DE0, sequence (Q96DE0 whole entry, looked up): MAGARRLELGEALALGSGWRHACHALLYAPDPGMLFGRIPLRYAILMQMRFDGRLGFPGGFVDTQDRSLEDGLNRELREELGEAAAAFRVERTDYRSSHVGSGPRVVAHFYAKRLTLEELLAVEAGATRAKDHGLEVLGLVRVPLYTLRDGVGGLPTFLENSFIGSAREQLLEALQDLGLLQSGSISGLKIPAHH
UniProt Q9H3P2, sequence (Q9H3P2 whole entry, looked up): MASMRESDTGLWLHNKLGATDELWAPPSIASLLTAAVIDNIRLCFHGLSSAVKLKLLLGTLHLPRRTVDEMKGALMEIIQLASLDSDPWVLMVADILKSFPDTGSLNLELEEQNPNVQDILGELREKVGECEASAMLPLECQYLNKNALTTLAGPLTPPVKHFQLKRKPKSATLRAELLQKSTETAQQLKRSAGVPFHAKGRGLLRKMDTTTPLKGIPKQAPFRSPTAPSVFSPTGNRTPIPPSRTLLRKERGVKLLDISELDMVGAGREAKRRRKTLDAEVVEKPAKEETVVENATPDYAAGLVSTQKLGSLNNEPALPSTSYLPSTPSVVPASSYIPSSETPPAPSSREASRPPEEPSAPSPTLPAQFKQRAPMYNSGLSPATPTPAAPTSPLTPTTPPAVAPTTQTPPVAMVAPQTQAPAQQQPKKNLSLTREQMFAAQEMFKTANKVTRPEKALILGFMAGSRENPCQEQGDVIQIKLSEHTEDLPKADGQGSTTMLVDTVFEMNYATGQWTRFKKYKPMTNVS
UniProt Q9BRP4, sequence (Q9BRP4 whole entry, looked up): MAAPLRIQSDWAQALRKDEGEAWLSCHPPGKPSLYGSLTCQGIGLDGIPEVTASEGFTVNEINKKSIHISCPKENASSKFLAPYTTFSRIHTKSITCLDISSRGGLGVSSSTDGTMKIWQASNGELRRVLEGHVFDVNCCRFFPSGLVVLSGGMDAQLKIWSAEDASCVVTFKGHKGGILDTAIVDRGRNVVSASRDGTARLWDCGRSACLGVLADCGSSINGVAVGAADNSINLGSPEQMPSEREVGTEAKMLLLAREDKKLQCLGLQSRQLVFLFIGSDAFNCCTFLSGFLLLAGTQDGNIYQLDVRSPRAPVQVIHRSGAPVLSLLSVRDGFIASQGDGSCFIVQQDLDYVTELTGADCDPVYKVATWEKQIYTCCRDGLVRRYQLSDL
UniProt P55209, sequence (P55209 whole entry, looked up): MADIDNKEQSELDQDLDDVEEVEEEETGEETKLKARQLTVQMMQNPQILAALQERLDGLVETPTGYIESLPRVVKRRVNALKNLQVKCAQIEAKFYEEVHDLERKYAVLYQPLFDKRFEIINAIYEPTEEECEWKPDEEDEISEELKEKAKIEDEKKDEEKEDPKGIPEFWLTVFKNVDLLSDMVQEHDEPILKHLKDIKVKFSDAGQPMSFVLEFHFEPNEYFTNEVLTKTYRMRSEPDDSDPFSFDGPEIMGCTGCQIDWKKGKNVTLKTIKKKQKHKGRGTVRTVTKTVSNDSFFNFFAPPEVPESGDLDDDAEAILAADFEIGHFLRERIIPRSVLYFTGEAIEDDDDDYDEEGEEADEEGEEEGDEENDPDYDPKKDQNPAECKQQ
UniProt O60934, sequence (O60934 whole entry, looked up): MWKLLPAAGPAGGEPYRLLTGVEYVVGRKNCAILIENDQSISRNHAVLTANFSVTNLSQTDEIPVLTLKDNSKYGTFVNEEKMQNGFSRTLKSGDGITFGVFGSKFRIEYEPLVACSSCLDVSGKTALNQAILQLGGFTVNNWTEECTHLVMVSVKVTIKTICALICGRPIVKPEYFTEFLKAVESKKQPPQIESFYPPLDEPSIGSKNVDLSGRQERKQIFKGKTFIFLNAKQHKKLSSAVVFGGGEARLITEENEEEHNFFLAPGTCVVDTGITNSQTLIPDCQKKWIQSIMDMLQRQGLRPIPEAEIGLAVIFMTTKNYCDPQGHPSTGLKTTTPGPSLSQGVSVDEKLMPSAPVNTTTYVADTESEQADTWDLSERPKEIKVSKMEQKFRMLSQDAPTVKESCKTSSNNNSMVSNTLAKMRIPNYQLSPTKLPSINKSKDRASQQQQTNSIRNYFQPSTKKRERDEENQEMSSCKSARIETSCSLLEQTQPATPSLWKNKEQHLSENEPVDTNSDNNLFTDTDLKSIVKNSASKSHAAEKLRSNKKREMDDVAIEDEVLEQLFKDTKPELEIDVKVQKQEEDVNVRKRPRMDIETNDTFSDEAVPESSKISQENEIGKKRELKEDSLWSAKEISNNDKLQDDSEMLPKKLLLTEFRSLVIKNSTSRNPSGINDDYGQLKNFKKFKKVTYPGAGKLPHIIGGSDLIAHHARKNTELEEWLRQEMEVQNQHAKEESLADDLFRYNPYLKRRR
UniProt Q9BUK6, sequence (Q9BUK6 whole entry, looked up): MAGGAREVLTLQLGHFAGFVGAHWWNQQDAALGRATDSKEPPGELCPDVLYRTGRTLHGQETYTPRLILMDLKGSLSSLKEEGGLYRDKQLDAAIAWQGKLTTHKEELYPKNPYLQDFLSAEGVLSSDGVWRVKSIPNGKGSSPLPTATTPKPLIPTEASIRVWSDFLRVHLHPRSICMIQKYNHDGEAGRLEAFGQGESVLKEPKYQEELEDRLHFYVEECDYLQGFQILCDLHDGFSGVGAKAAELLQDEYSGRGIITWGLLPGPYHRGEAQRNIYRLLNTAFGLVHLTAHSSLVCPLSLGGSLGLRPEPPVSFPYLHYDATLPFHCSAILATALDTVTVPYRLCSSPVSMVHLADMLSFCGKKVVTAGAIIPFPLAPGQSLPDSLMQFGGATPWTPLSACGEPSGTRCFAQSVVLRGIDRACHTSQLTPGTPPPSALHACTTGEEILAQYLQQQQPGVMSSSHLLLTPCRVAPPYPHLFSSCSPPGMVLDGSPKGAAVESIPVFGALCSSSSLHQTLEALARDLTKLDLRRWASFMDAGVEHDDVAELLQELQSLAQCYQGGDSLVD

Target | log2 fold change (erlotinib) | log2 fold change [1] | log2 fold change [2] | log2 fold change [3] | log2 fold change [4] | log2 fold change [5] | log2 fold change [6] | log2 fold change [7] | log2 fold change [8] | log2 fold change [9] | log2 fold change (IRAK-1-4 Inhibitor I) | log2 fold change (ibrutinib) | log2 fold change [10] | log2 fold change (ralimetinib) | log2 fold change [11] | log2 fold change [12] | log2 fold change [13] | log2 fold change (pinometostat) | log2 fold change [14] | log2 fold change [15]
MRPS22 (UniProt P82650) | -0.052 | 0.026 | -0.021 | 0.16 | -0.082 | 0 | 0.026 | 0.068 | -0.028 | -0.101 | -0.027 | 0.051 | -0.02 | 0.017 | -0.102 | -0.11 | 0.04 | 0.007 | -0.013 | -0.175
NBN (UniProt O60934) | 0.064 | 0.087 | 0.06 | 0.033 | 0.005 | 0.028 | 0.012 | 0.002 | -0.029 | 0.037 | -0.009 | -0.008 | -0.147 | -0.028 | -0.062 | -0.025 | 0.007 | 0.009 | -0.029 | -0.02
NUDT16 (UniProt Q96DE0) | 0.081 | 0 | 0.111 | 0.01 | -0.034 | -0.004 | 0.014 | 0.026 | -0.085 | 0.081 | 0.049 | 0.03 | 0.022 | -0.039 | 0.005 | 0.066 | -0.001 | -0.001 | 0.017 | 0.004
NCAPG (UniProt Q9BPX3) | -0.007 | 0.114 | 0.013 | -0.03 | 0.005 | 0.002 | 0.027 | 0.043 | -0.044 | -0.104 | -0.092 | -0.033 | 0.084 | 0.038 | -0.126 | -0.197 | -0.005 | -0.003 | -0.011 | 0.016
NSMCE2 (UniProt Q96MF7) | -0.076 | 0.012 | -0.078 | 0.009 | 0.023 | -0.096 | 0.04 | -0.058 | -0.001 | 0.008 | -0.023 | -0.171 | -0.107 | 0.176 | 0.051 | 0.122 | -0.083 | -0.001 | -0.056 | -0.122
NOP58 (UniProt Q9Y2X3) | -0.013 | 0.001 | -0.332 | -0.001 | -0.043 | 0.034 | -0.055 | -0.126 | -0.156 | -0.143 | -0.06 | 0.039 | -0.117 | -0.008 | 0.06 | 0.052 | 0.117 | 0.128 | -0.035 | -0.029
MRPS33 (UniProt Q9Y291) | 0.023 | -0.018 | -0.129 | 0.021 | 0.019 | 0.032 | -0.043 | 0.018 | 0.026 | -0.133 | -0.006 | 0.022 | -0.004 | -0.038 | -0.069 | -0.034 | 0.122 | 0.096 | 0.096 | -0.158
MUL1 (UniProt Q969V5) | 0.015 | 0.038 | 0.073 | -0.004 | 0.026 | 0.069 | 0.095 | 0.034 | -0.025 | 0.005 | 0.009 | 0.009 | -0.113 | -0.008 | -0.068 | -0.004 | 0.027 | 0.021 | -0.016 | -0.01
NELFA (UniProt Q9H3P2) | 0.21 | 0.231 | 0.059 | -0.061 | 0.073 | 0.111 | 0.048 | 0 | -0.323 | -0.028 | -0.065 | 0 | -0.357 | 0.02 | -0.286 | -0.054 | -0.043 | -0.02 | -0.11 | 0.252
PAAF1 (UniProt Q9BRP4) | 0.038 | 0.032 | 0.097 | 0.068 | -0.009 | 0.009 | 0.027 | 0 | 0.003 | 0.009 | 0.037 | -0.003 | -0.029 | 0.001 | 0.007 | 0.037 | -0.28 (active) | -0.026 | 0.008 | 0.027
MSTO1 (UniProt Q9BUK6) | 0.031 | 0.06 | 0.075 | -0.044 | -0.003 | 0.007 | 0.038 | 0.043 | 0.011 | -0.041 | 0.012 | 0.009 | -0.003 | -0.028 | -0.162 | -0.105 | -0.003 | -0.002 | -0.027 | 0.043
NAP1L1 (UniProt P55209) | -0.021 | 0.006 | 0.036 | 0.035 | -0.048 | 0.066 | 0.026 | -0.018 | -0.02 | 0.07 | 0.04 | -0.041 | -0.012 | -0.003 | 0.021 | 0.017 | 0.021 | -0.029 | 0.105 | 0.004
NA, A0A0B4J2A0 | -0.037 | 0.07 | 0.065 | -0.009 | 0.037 | 0.038 | 0.108 | 0.026 | -0.055 | -0.007 | 0.014 | -0.015 | -0.072 | -0.023 | -0.105 | 0.044 | 0.031 | 0.018 | 0.051 | 0.107
NUMB (UniProt P49757) | 0.016 | -0.012 | -0.048 | 0.018 | -0.001 | 0.044 | -0.004 | -0.009 | -0.087 | 0.021 | 0.008 | -0.05 | -0.318 (active) | 0.049 | -0.062 | -0.086 | 0.053 | 0.061 | 0.047 | 0.079
OGFOD1 (UniProt Q8N543) | 0.043 | -0.18 | 0.02 | 0.007 | 0.015 | 0.11 | -0.01 | 0.014 | 0.007 | 0.03 | 0.07 | -0.036 | 0.009 | -0.05 | -0.023 | -0.018 | 0.035 | -0.011 | -0.028 | 0.036
MITD1 (UniProt Q8WV92) | 0.011 | -0.009 | 0.148 | 0.037 | 0.044 | 0.036 | -0.015 | 0.101 | 0.03 | -0.024 | -0.043 | 0.03 | 0 | -0.002 | -0.296 | -0.77 (active) | -0.002 | 0.082 | -0.101 | 0.047
